According to PubChem BioAssay AID588342 (National Center for Advancing Translational Sciences (NCATS), 2011):
In all, about 360,000 compounds went through this assay and about 25,000 (6.9%) were called active. Roughly 9% stayed inconclusive and do not appear here. The call rests on the fitted dose curve; in most records, active means well fitted inhibition curve with a large enough effect; inconclusive means small, poorly fitted or top-dose-only effect; inactive means flat fitted curve, though single readings scatter. The entries come from a sample that favours actives as a whole. Entries that show only a call come without a potency.

biological target: Luciferin 4-monooxygenase (Photinus pyralis) (UniProt P08659); assay: qHTS profiling assay for firefly luciferase inhibitor/activator using purifed enzyme and Km concentrations of substrates (counterscreen for miR-21 project); conditions: purified FLuc, luminescence inhibition; series mostly up to 57.5 µM; further: nearly all actives have a fitted effect of over 55% in size
Sequence (P08659 whole entry, looked up): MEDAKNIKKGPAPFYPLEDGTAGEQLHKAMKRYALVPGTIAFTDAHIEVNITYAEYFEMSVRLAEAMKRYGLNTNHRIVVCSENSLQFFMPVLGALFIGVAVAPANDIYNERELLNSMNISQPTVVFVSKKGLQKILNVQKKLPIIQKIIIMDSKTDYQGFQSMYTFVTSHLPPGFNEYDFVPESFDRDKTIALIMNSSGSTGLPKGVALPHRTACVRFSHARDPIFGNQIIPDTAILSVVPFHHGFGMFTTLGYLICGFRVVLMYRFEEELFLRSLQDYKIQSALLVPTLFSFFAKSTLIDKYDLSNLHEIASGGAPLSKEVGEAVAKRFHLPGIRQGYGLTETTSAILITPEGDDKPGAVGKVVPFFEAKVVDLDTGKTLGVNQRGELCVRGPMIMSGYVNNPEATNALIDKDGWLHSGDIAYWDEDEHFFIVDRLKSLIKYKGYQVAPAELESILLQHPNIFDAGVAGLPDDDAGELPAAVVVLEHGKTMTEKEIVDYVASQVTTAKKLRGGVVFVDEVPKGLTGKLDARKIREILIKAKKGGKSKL
Procedure, shortened: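 Purified P. pyralis luciferase, 10 nM final, with Km-level 10 uM D-luciferin and 10 uM ATP in 50 mM Tris acetate pH 7.5, 10 mM Mg acetate, 0.01% Tween-20, 0.05% BSA; 6-point qHTS titration about 60 µM downward; luminescence read.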
Potency means the concentration at half of the fitted maximal effect.

SMILES | Potency
CN(Cc1nc(-c2cnccn2)no1)Cc1n[nH]c2c1CCCCC2 | inactive
Cc1nn(-c2ccccc2)c(Cl)c1/C=C/C(=O)c1ccc(O)cc1 | 12 µM (active)
O=C(CSc1nc2ccccc2o1)N/N=C/c1ccccc1C(=O)O | inactive
Cc1ccc(-c2nnc(SCC(=O)NCc3ccccc3)nc2-c2ccc(C)cc2)cc1 | inactive
COc1ccc(NC(=O)CSc2nc3ccccc3c(=O)n2C)cc1 | inactive
Cc1ccc(-c2cc(-c3coc4ccccc4c3=O)c3c(n2)-c2cc(Cl)ccc2OC3)cc1 | inactive
COc1ccc(-c2nnc(SCC(=O)Nc3ccccc3C)o2)cc1OC | inactive
Cn1c(=O)c2c(nc(SCC(=O)Nc3ccc(F)cc3)n2Cc2ccccc2)n(C)c1=O | inactive
COc1ccc(Cl)cc1S(=O)(=O)N1CCC(c2ccncc2)CC1 | inactive
Cc1c(CNC2CCCCC2)c(C(=O)O)c(C)n1Cc1cccc(Cl)c1 | inactive
CCN(CC)C(=O)CSc1nc2ccccc2n1CC(=O)N1CCN(c2ccccc2OC)CC1 | inactive
O=C(/C=C/NCc1ccc(F)cc1)c1ccccc1 | 16.9 µM (active)
COC(=O)c1cccnc1NC(=S)NC(C)C | inactive
Cc1ccc(S(=O)(=O)NCCC(=O)Nc2cccc(S(N)(=O)=O)c2)cc1C | inactive
C/C(=N\NC(=O)c1cccc([N+](=O)[O-])c1)c1cccnc1 | inactive
O=C(c1cccc(Br)c1)N1CCN(Cc2cc(=O)n3nc(-c4ccccc4)sc3n2)CC1 | inactive
CC(=O)Nc1ccc(S(=O)(=O)Nc2nccc(/C=C/c3ccccc3F)n2)cc1 | inactive
CCOC(=O)C1CCN(c2ncnc3c2c(-c2ccccc2)cn3-c2ccc(C)cc2)CC1 | inactive
O=C(/C=C\c1cn(-c2ccccc2)nc1-c1cccs1)N1CCOCC1 | 7.57 µM (active)
CC(C)CNC(=O)/C=C/C(=O)O | inactive
Cc1ccc(C)c(OCc2cc(C(=O)N3CCN(c4cnccn4)CC3)no2)c1 | inactive
COc1cccc(C(=O)c2cc3ccc(O)cc3oc2=O)c1 | 12 µM (active)
COc1cc(OC)cc(-c2nnc(N(C)C(=O)c3ccncc3)s2)c1 | inactive

SMILES | Potency
CC(=O)c1ccc(S(=O)(=O)N(C)CCCC(=O)N(C)Cc2ccccc2F)cc1 | inactive
CC(=O)c1sc(N2C(=O)c3oc4ccccc4c(=O)c3C2c2ccc(C)cc2)nc1C (centres undefined) | inactive
Cc1ccc(Cl)cc1N1CCN(C(=O)CN2C(=O)COc3ccc(S(=O)(=O)N4CCOCC4)cc32)CC1 | inactive
Cc1ccc(-n2c(C)cc(/C=N\NC(=O)CC(=O)NC(C)C)c2C)cc1 | 13.5 µM (active)
Cc1ccc(-n2c(SCC(=O)NCc3ccc4c(c3)OCO4)nnc2-c2cccnc2)c(C)c1 | inactive
Fc1ccc2nc(N3CCCCC3)sc2c1 | 4.78 µM (active)
CCn1c2ccccc2c2cc(NC(=O)Nc3ccc([N+](=O)[O-])cc3C)ccc21 | inactive
O=C1CSC(=S)N1c1ccc(O)cc1 | inactive
CCc1c(C)nc2cc(C)[nH]n2c1=O | inactive
Cc1ccc(-c2csc(NC(=O)c3cccs3)n2)cc1 | 10.7 µM (active)
CC(=O)c1ccc(NC(=O)C(C)N(C)CC(=O)Nc2ccccc2Cl)cc1 (centres undefined) | inactive
CC(C)(C)c1ccc(C(=O)N2CCC(C(=O)N3CCCCC3)CC2)cc1 | inactive
Cc1[nH]c2c(C(=O)N3CCCC(CCC(=O)NCc4ccccc4F)C3)cccc2c1C (centres undefined) | inactive
COc1cc2ccccc2cc1C(=O)Nc1ccc(S(=O)(=O)Nc2cc(C)on2)cc1 | inactive
Cc1ccc(S(=O)(=O)N2CCCCC2)cc1NC(=O)c1cccnc1 | inactive
O=C(COc1ccc2oc3c(c2c1)CCCC3)Nc1ccccn1 | 1.07 µM (active)
Cc1ccc(NC2=C(c3ccc(C(F)(F)F)cc3)C(=O)c3ccccc32)cc1F | inactive
Cc1ccc(-n2ncc3c(=O)n(Cc4cccc(C(F)(F)F)c4)cnc32)cc1C | inactive
O=C(O)c1cccc(NC(=O)c2cc(-c3cccc(Cl)c3)nc3ccccc23)c1 | 16.9 µM (active)
COc1ccc(CNc2nc(-c3ccc(Cl)cc3)nn2S(=O)(=O)c2ccc(C)cc2)cc1 | inactive
CC1CCCC(NC(=O)COC(=O)[C@@H]2CC(O)CN2S(=O)(=O)c2ccc3c(c2)OCCO3)C1C (some centres undefined) | inactive
COc1cccc(C(=O)N(Cc2cccc(Cl)c2)Cc2ccco2)c1 | inactive
CCOc1ccc(CC(=O)NCCc2csc3nc(-c4ccccc4F)nn23)cc1 | inactive

SMILES | Potency
CN(Cc1ccccc1)c1nc2c(c(=O)[nH]c(=O)n2C)n1CCSc1nc2ccccc2[nH]1 | inactive
O=C(CSc1ncc(S(=O)(=O)c2ccc(Br)cc2)c(=O)[nH]1)Nc1ccc2c(c1)OCCO2 | 9.53 µM (active)
CCN(CC)CCNC(=O)c1cc2c(=O)oc3ccc(C)cc3c2s1 | inactive
CC(C)(C)[Si](OCC[C@@H]1C[C@@]1(C)[C@@H](NP(=O)(c1ccccc1)c1ccccc1)c1ccccc1)(c1ccccc1)c1ccccc1 | inactive
Cc1ccc(C(=O)Nc2cc3c(cc2N2CCCC2)n(C)c(=O)c(=O)n3C)cc1 | inactive
O=C(Nc1ccccc1C(=O)NCC1CCCO1)c1ccccc1F (centres undefined) | inactive
NS(=O)(=O)c1ccc(NC(=O)/C=C/c2ccccc2Cl)cc1 | inactive
O=C1C=C(NCCNc2c(F)c(F)c(CO)c(F)c2F)CCC1 | inactive
C/C(=N\NC(=O)CCn1nc(C)cc1C)C(C)(C)C | inactive
Cc1ccc2nc(COc3ccc(NC(=O)COc4ccccc4F)cc3)cc(=O)n2c1 | inactive
COc1ccc(C[C@H](C(=O)O)N2C(=O)c3ccc(C(=O)O)cc3C2=O)cc1 | inactive
CCOCCCNC(=O)c1c(NC(=O)Cc2coc3ccc(C)cc23)sc2c1CCC2 | inactive
CC(=O)c1c(C)[nH]c(C(=O)OCC(=O)Nc2c(C)cccc2C)c1C | inactive
CCC(C)N(C(=O)CSc1nnnn1-c1ccccc1OC)C1CCS(=O)(=O)C1 (centres undefined) | inactive
CC(C)(C)c1ccc(/C=C/C(=O)Nc2ncccn2)cc1 | 4.78 µM (active)
CN(Cc1ccccc1)C(=O)CCS(=O)(=O)c1cc(Br)cc2c1N(C(=O)C1CC1)CC2 | inactive
c1ccc(-c2cc(-c3ccccc3)[nH]n2)cc1 | 7.57 µM (active)
O=C(OCc1cc(=O)n2nc(C3CC3)sc2n1)c1ccccc1Cl | 16.9 µM (active)
NC(=O)Cc1ccc2c(c1)[nH]c1ccccc12 | inactive
COc1cc(NC(=O)CN(C)S(=O)(=O)c2ccc3nc(C)sc3c2)cc(OC)c1 | inactive
Cc1cc(Nc2ccccc2)n(CCC#N)n1 | inactive
COc1ccc(NC(=O)CCN2C(=O)/C(=C/c3ccc4c(c3)OCO4)SC2=S)cc1 | inactive
O=c1oc2ccccc2cc1-c1cn(-c2ccccc2)c(=S)[nH]1 | 0.849 µM (active)
